An excerpt weighted towards active compounds, which were near 4.1% of everything screened.
AmpC inh no detg: qHTS Inhibitors of AmpC Beta-Lactamase (assay without detergent); 330,000 tested, 0.52% active; P00811; Potency, µM (top dose mostly 57.1 µM), usual class: inhibitors; AmpC nitrocefin hydrolysis, absorbance 480 nm, 0.0001% Triton; also: nearly all actives have a fitted effect of over 20% in size
Target sequence (P00811 whole entry, looked up): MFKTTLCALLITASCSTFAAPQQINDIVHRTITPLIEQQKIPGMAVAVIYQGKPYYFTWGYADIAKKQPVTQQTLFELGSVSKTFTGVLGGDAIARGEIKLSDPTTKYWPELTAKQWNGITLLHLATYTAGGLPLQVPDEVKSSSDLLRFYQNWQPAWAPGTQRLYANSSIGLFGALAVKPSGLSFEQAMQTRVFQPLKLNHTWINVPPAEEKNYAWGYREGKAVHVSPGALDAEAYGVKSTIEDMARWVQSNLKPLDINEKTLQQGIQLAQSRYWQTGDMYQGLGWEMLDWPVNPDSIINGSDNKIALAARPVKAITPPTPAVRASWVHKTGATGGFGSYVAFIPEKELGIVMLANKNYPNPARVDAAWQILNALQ
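AmpC (5.3 nM in the dispensed reagent) in 20 mM phosphate pH 7.0 with 0.01% (detergent screen) or 0.0001% Triton X-100 was preincubated with compounds for 15 min at room temperature. Nitrocefin was then added from an 800 uM solution, and hydrolysis was followed at 480 nm.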
FMDV inh: High Throughput Screening for Foot and Mouth Disease Virus Antivirals; 410,000 tested, 1.2% active; FMDV antiviral cell-based qHTS; Potency, µM (top dose mostly 57.9 µM), usual class: inhibitors; calls by dose curve; tested in HEK293T cells; also: read-out not given here; nearly all actives have a fitted effect of over 45% in size
AMA1-RON2 inh: qHTS for Inhibitors of AMA1-RON; Towards Development of Antimalarial Drug Lead: Primary Screen. Plasmodium falciparum AMA1 (3D7) - RON2 peptide interaction. AlphaScreen AMA1-biotinylated RON2 peptide binding. Potency, µM (top dose mostly 58.2 µM), hits mostly inhibitors. 360,000 tested, 0.2% active. AID 720542, 2013; also: nearly all actives have a fitted effect of over 45% in size
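AMA1 (3D7) with his tag at 25 nM final met compounds first, then biotinylated RON2 peptide at 25 nM; detection used donor plus acceptor beads, 10 µg/mL apiece, read by AlphaScreen after 30 min at room temperature.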
AmpC detergent: qHTS Inhibitors of AmpC Beta-Lactamase (assay with detergent). 370,000 tested, 0.041% active. AID 485294, 2010. P00811. AmpC hydrolysis of nitrocefin, absorbance 480 nm, 0.01% Triton. Potency, µM (series often up to 114 µM), usual class: inhibitors; also: nearly all actives have a fitted effect of over 25% in size
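20 mM phosphate pH 7.0 + 0.01% (detergent screen) or 0.0001% Triton X-100; 5.3 nM AmpC reagent; cpd preinc 15 min RT; nitrocefin (800 uM stock) to start; A480 q20 s × 4 min; Activity was normalised to no-enzyme and no-compound control wells.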
Sm TGR inh: qHTS Assay for the Inhibitors of Schistosoma Mansoni Peroxiredoxins | 360,000 tested, 3% active | Schistosoma mansoni thioredoxin glutathione reductase (TGR), Q962Y6 | Potency, µM (doses to about 114 µM), actives largely listed as inhibitors | AID 485364, 2010 | purified TGR, DTNB reduction, TNB absorbance 405 nm; also: nearly all actives have a fitted effect of over 60% in size
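Kinetic colorimetric format: TGR-catalysed, NADPH-driven DTNB reduction monitored via TNB absorbance. Enzyme dispensed at 20 nM; compound exposure 15 min at room temperature before reaction start.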
Large screens that a line does not name were inactive. Unless noted, calls follow the shape of the dose curve; as a rule, active = well fitted curve in the direction sought with a large enough effect; inconclusive = small, poorly fitted or top-dose-only effect, or another doubt; inactive = no such curve, though single readings can be large; an effect the other way counts as inactive or inconclusive.

CC(C)Nc1ccc(Nc2ccnc3cc4ccccc4cc23)cc1	AMA1-RON2 inh 7.9µM
CCOC(=O)c1cc(C)n(CC2CCC(C(=O)Nc3ccccc3OC)CC2)c1C (centres undefined)	none (no result: AmpC inh no detg, AMA1-RON2 inh)
O=c1cc(N2CCCCC2)c(-c2ccccc2)nn1Cc1ccccc1Cl	FMDV inh 40µM
COc1ccc(C(CCN2CCCC(C)C2)c2c(OC)cc(OC)c3c(-c4ccccc4)cc(=O)oc23)cc1 (centres undefined)	none
CN(CC1CCCO1)S(=O)(=O)c1ccc(C(=O)Nc2nc(-c3ccccn3)cs2)cc1 (centres undefined)	FMDV inh 28µM
CCOc1ccc(N2C(=O)N(Cc3c(F)cccc3Cl)c3ccccc3S2(=O)=O)cc1	none (no result: AmpC inh no detg, AMA1-RON2 inh)
COc1cc(C2c3c(oc4cc(C)c(C)cc4c3=O)C(=O)N2CCCN2CCOCC2)ccc1O (centres undefined)	Sm TGR inh 35µM (no result: AmpC inh no detg, AMA1-RON2 inh)
COc1cc(O)cc(O)c1C(=O)/C=C/c1ccccc1	Sm TGR inh inconclusive
COc1cc(OC)c(OC)cc1CNC(=O)c1cc(S(=O)(=O)N(C)c2ccccc2OC)ccc1C	FMDV inh 28µM (no result: AmpC inh no detg, AmpC detergent, Sm TGR inh)
Cc1ccc(C(=O)c2ccccc2C(=O)OCC(=O)NCCc2ccc(Cl)cc2Cl)cc1	FMDV inh inconclusive
O=C(O)c1ccccc1NC(=O)C1CCCO1 (centres undefined)	none (no result: AmpC inh no detg)
O=C(CCNNC(=O)c1ccncc1)NCc1ccccc1	Sm TGR inh 40µM
Cc1ccc2cc3cc(C(=O)N4CCN(Cc5ccccc5)CC4)sc3nc2c1	none
CN(C(=O)/C=C/c1ccco1)c1ccccc1C(=O)O	Sm TGR inh 3.5µM
O=C(NC(=S)NC(=O)c1ccccc1F)c1ccccc1F	AmpC detergent inconclusive, Sm TGR inh 2.82µM
O=C(O)c1ccc(N/N=C/c2c(F)cccc2Cl)cc1	FMDV inh 32µM
Cc1nc2scc(-c3ccccc3)c2c(=O)n1N=C1C=CC(=O)C=C1	FMDV inh 28µM
c1ccc2c(c1)OCC(c1csc3ncnc(N4CCCCC4)c13)O2 (centres undefined)	FMDV inh 32µM, AMA1-RON2 inh inconclusive, AmpC detergent inconclusive
O=C1/C(=C\c2ccco2)SC(=S)N1c1ccccc1	Sm TGR inh inconclusive
OC1(c2cccnc2)CCN(Cc2ccc3c(c2)CN(Cc2ccc(F)c(F)c2)CCO3)CC1	none (no result: AmpC inh no detg, AMA1-RON2 inh, AmpC detergent, Sm TGR inh)
COc1ccc(N=Cc2sc(O)c3ccccc23)cc1	AmpC inh no detg inconclusive
Cc1ccc(CSC2=Nc3ccccc3C3=NC(CC(=O)NCc4ccco4)C(=O)N23)cc1 (centres undefined)	Sm TGR inh 35.5µM
O=c1[nH]c(Sc2ccc([N+](=O)[O-])cc2[N+](=O)[O-])nc2ccccc12	none (no result: AmpC inh no detg, AmpC detergent, Sm TGR inh)
O=C(NCc1ccc(F)cc1)c1cc(Sc2ccc(F)cc2F)nc2ccccc12	FMDV inh inconclusive (no result: AmpC inh no detg, AMA1-RON2 inh)
O=C(Nc1ccccc1Cl)NC1CCCCCCC1	AmpC inh no detg 35µM
Cc1cnc(C(=O)Nc2ccccc2-n2cccc2)cn1	Sm TGR inh 50µM
CCCCCCCCCCOC(=O)Cn1c(COc2ccc(OC)cc2)[n+](C)c2ccccc21	FMDV inh inconclusive
COc1ccc(-c2nc(CS(=O)CC(=O)NC3CCCC3)c(C)o2)cc1OC (centres undefined)	Sm TGR inh 20µM
O=C1c2ccc([N+](=O)[O-])cc2C(=O)N1c1ccc(Cl)cn1	none
CCCCc1ccc(NC(=O)CSc2nc(=O)[nH]c3c2CCCC3)cc1	FMDV inh inconclusive (no result: AmpC inh no detg, AMA1-RON2 inh)
N#CC(C#N)=C1C=CC=CN1/C(=C\c1ccco1)C(=O)c1ccc(Cl)cc1	FMDV inh inconclusive, Sm TGR inh 1.4µM
CCN(CC)C(=O)c1c(-c2ccccc2)c(-c2ccccc2)nn(CC)c1=O	FMDV inh inconclusive (no result: AmpC inh no detg, AMA1-RON2 inh)
Cc1cc(C)n(-c2cccc(C(=O)NCC3Cc4cccc(-c5ccccn5)c4O3)c2)n1 (centres undefined)	none (no result: AmpC inh no detg, AMA1-RON2 inh, AmpC detergent, Sm TGR inh)
COc1ccc(Nc2ccnc3ccccc23)cc1	none
O=C(O)/C=C/c1ccc(S(=O)(=O)Nc2ccccc2C(=O)Nc2ccc(F)cc2)cc1	Sm TGR inh 45µM
C=C(C)CSc1nc(N)c(C#N)c(-c2ccc(C)cc2)c1C#N	Sm TGR inh 35.5µM (no result: AmpC inh no detg, FMDV inh)
CC(=O)c1c(C)[nH]c(C(=O)OCC(=O)Nc2cc(Cl)ccc2[N+](=O)[O-])c1C	FMDV inh 28µM
O=c1cc(OCc2ccccc2)cc[nH]1	AMA1-RON2 inh 1.1µM, AmpC detergent inconclusive
COc1ccc(CCNC(=O)c2sc3nc4n(c(=O)c3c2C)CCCC4)cc1OC	Sm TGR inh 35.5µM (no result: AmpC inh no detg, AMA1-RON2 inh)
Cc1ccc(NC(=S)NCc2ccccc2)cc1C	none (no result: AmpC inh no detg, AmpC detergent, Sm TGR inh)
C=CCNC(=S)Nc1ccc2nc(C)c(C)nc2c1	Sm TGR inh 40µM
COc1ccc(OCCn2cc(C(=O)c3ccco3)c3ccccc32)cc1	FMDV inh inconclusive (no result: AmpC inh no detg, AMA1-RON2 inh)
O=C(NCCC1=CCCCC1)c1ccc2c(c1)N(Cc1cccc(Cl)c1)C(=O)c1ccccc1S2=O (centres undefined)	none (no result: AmpC inh no detg, AMA1-RON2 inh)
COc1ccccc1-c1nc2cc(C(=O)NC[C@H]3CCc4ccccc4O3)cc(NC(C)=O)c2n1C	none (no result: AmpC inh no detg, AMA1-RON2 inh, AmpC detergent, Sm TGR inh)
COc1ccc(CCNC(=O)c2cc(-c3ccc(Cl)cc3)on2)cc1OC	none (no result: AmpC inh no detg, AMA1-RON2 inh)
O=S(=O)(NCCC(c1ccc(F)cc1)c1ccco1)c1ccccc1 (centres undefined)	FMDV inh 4.5µM, Sm TGR inh inconclusive
O=C1c2ccccc2C(=O)N1CCCCN(C(=O)c1ccco1)c1ccc(Cl)cc1	FMDV inh inconclusive
Cc1ccc(CS(=O)Cc2ccc(C(=O)NC3CCCC(C)C3C)o2)cc1 (centres undefined)	AmpC detergent inconclusive, Sm TGR inh 35µM
CC(C)C(=O)Nc1ccc(N2CCN(c3ccc(F)cc3)CC2)cc1	none
CC(=O)Nc1ccc(NC(=O)c2nc(S(=O)(=O)Cc3ccccc3)ncc2Cl)cc1	FMDV inh 32µM, Sm TGR inh 5µM
O=C(c1ccc(Cl)cc1)N(Cc1ccco1)Cc1ccco1	none (no result: AmpC inh no detg, AMA1-RON2 inh)
Cc1cccc(CNC(=O)Cn2nc(C)c3nn(-c4ccc(Cl)cc4)c(C)c3c2=O)c1	none (no result: AmpC inh no detg, AMA1-RON2 inh)
C=CCn1c(COc2ccccc2F)nnc1SCC(=O)NC(=O)NCc1ccco1	AmpC detergent inconclusive (no result: FMDV inh)
N#CCCCN1C(=O)C(=C(C#N)C#N)c2ccccc21	FMDV inh inconclusive, Sm TGR inh 2.5µM
CCOc1ccc2nc(NC(=O)c3ccc(OCC4CCCO4)cc3)sc2c1 (centres undefined)	FMDV inh 18µM

Assay outcomes deposited in PubChem by National Center for Advancing Translational Sciences (NCATS).
